Source: PubChem (National Center for Advancing Translational Sciences (NCATS))
Only some compounds are listed: those with a hit (about 22% of all), similar ones and a draw of the others.
Pf growth 96h: P. falciparum growth inhibition at 96 hours; P. falciparum luciferase reporter growth, 96 h; Potency, µM (titrated, usually from 28.7 µM), for the others: top-dose activity change, negative = inhibition, actives largely listed as inhibitors; 6.9% of 320,000 active; AID 504834; note: potency is the fitted concentration of half-maximal effect; % is set by controls: 0 for no effect and ±100 for the full control effect
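P. falciparum expressing integrated firefly luciferase, in erythrocytes at 2% hematocrit, 0.05% parasitemia, incubated with compounds 96 h at 37 C, 5% CO2. Growth inhibition read as loss of luminescence; two-generation exposure targets delayed-death apicoplast inhibitors.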
LmPK inh: LmPK (Leishmania mexicana) enzyme inhibition; Q27686; purified LmPK, Kinase-Glo ATP luminescence, 1 h; Potency, µM (series often up to 57.5 µM), without a hit: at the highest dose activity change, negative = inhibition, most hits filed as inhibitors; 0.37% of 290,000 active; note: potency is the fitted concentration of half-maximal effect; % is set by controls: 0 for no effect and ±100 for the full control effect
Target sequence (Q27686 whole entry, looked up): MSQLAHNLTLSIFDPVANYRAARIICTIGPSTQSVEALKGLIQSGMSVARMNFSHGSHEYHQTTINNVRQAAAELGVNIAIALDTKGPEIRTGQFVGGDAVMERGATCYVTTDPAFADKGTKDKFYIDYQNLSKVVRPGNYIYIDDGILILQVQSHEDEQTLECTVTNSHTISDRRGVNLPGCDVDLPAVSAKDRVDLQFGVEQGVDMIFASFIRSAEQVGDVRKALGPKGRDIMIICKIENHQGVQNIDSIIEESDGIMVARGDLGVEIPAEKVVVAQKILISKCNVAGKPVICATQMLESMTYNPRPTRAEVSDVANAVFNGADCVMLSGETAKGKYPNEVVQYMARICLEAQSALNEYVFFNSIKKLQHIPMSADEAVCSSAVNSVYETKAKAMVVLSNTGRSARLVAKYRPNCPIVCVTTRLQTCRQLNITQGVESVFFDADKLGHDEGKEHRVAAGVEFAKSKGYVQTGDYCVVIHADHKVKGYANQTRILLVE
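Pyruvate kinase activity monitored as ATP production (luciferase luminescence). Conditions: 0.1 nM enzyme, 0.5 mM PEP, 0.1 mM ADP, 1 h, RT; normalized against uninhibited and no-enzyme wells.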
Pf growth 48h: inhibits P. falciparum growth in the first generation, 48 h. 5.9% of 310,000 active. P. falciparum luciferase growth in erythrocytes, 48 h. Potency, µM (doses to about 28.7 µM), for the others: top-dose activity change, negative = inhibition, usual class: inhibitors; note: potency is the fitted concentration of half-maximal effect; % is set by controls: 0 for no effect and ±100 for the full control effect
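Here the parasites carry a stable luciferase gene and grow inside erythrocytes in Albumax-based RPMI medium with compound for one erythrocytic cycle. Activity is scored as loss of luminescent signal.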
Shiga inhibitor: inhibitors of Shiga toxin in Vero cells. Vero cells, Shiga toxin protein synthesis inhibition reporter. inhibition, % at 38.7 µM. 9.2% of 290,000 active. AID 2315; in the data active = inhibition mostly above about 28%, no sharp cut-off; inactive = mostly below about 43%; note: 0% is about no effect
CHX counter: affects cycloheximide protein synthesis inhibition readout, counter-screen. cell reporter, cycloheximide protein synthesis inhibition counterscreen. AID 2314. max response, %. 12% of 300,000 active; in the data active = max response mostly above about 13%, no sharp cut-off; inactive = mostly below about 14%; note: read at 38.3 µM for the half of the compounds with a filed dose; 0% is about no effect
The depositor's hits bear a star; ? = inconclusive; nt = not tested or not shown; + = active, no number; [ ] = dose if it differs, or a comment. Unless noted, calls come from the whole dose curve; as a rule, active = well fitted inhibition curve with a large enough effect; inconclusive = small, poorly fitted or top-dose-only effect, or another doubt; inactive = no such curve, though single readings can be large or run the other way.

SMILES	Pf growth 96h	LmPK inh	Pf growth 48h	Shiga inhibitor	CHX counter
O=C(Nc1ccc2oc(-c3ccccc3)nc2c1)C1CCCO1 (stereo not given)	344.3%	-17.5%	236.1%	66.5*	45.3*
COc1ccccc1[C@]1(C)ON(c2ccccc2C(F)(F)F)C1=O	0.828µM*	nt	1.04µM*	nt	nt
O=C(COC(=O)c1ccc[nH]c1=O)NCC12CC3CC(CC(C3)C1)C2	4.4%	nt	33.1%	nt	nt
COCc1nc(-c2ccc(-c3ccccc3)nc2OC)no1	?	-0.6%	141.8%	155.6*	64.5*
Cc1cc(C)c2c(N)c3cccc(C)c3nc2n1	6.57µM*	0.2%	4.15µM*	-23.6	-4.2
Cc1ccc(SCCC(=O)OCC(=O)Nc2ccc(C(N)=O)cc2)cc1	?	nt	-12.2%	nt	nt
O=C(Nc1ccccc1Oc1ccsc1C(=O)O)c1ccccc1F	-0.2%	1.6%	nt	-5.0	-0.8
Cc1cccc(N2CCN(C(=O)Cc3ccccc3[N+](=O)[O-])CC2)c1C	-22.2%	-1.3%	15.1%	24.3	26.9*
Cc1cccc(NS(=O)(=O)c2ccc(Cl)cc2)n1	?	-8.1%	-9.7%	-24.5	-3.5
COc1ccc2nc3cc(Cl)ccc3c(Nc3cc(CN4CCCC4)c(O)c(CN4CCCC4)c3)c2n1	?	?	0.0522µM*	-0.8	1.4
Cc1cccc(Cn2c(CN3CCN(Cc4ccccc4)CC3)nc3c2c(=O)[nH]c(=O)n3C)c1	1.85µM*	5.7%	6.57µM*	-7.6	-3.9
O=C(Nc1cccnc1)c1ccc(Cl)c(S(=O)(=O)N2CCc3ccccc32)c1	3.7µM*	3.2%	2.62µM*	4.8	6.3
CC1CCCN(C(=O)c2ccc3c(c2)OCO3)C1 (stereo not given)	52.3%	2.4%	13.1%	22.2	4.4
CCc1cccc(NC(=O)Nc2cccs2)c1	?	-1.3%	?	+	28.2*
O=C1CN(CC(=O)NC2CCCc3ccccc32)CCN1 (stereo not given)	12.0%	-2.8%	-3.5%	-5.3	-4.9
CCCC(=O)c1c[nH]c(C(=O)NCc2ccco2)c1	-3.6%	-1.2%	49.8%	-25.3	-2.2
COc1cccc(/C=N/NC(=O)c2cc3c(OC)cccc3[nH]2)c1OC	4.0%	0.5%	16.0%	-12.9	2.8
Cc1ccccc1Nc1nc(N)nc(COC(=O)C2CCCCC2)n1	19.9%	0.6%	40.5%	69.7*	70.9*
Cc1c(OCC(=O)NCCN2CCOCC2)ccc2c(-c3ccccc3)cc(=O)oc12	-13.8%	0.1%	-0.4%	0.3	-3.2
COc1cccc(NS(=O)(=O)NC(=O)c2c(C)[nH]c3ccccc23)c1	?	5.9%	31.4%	30.5*	30.9*
Cn1cc(C(=O)C(=O)NC2CCCCC2)c2ccccc21	?	2.4%	92.6%	55.1*	33.4*
CCC(=O)Nc1ccc(N2CCN(CC)CC2)c(Cl)c1	27.8%	4.2%	49.8%	-14.2	12.0
Cc1cccc(/C(N)=N/OC(=O)c2ccc3c(c2)OCO3)c1	?	4.47µM*	-57.9%	43.1*	42.4*
CC(=O)c1ccc(N(CC(=O)NC2CCCCC2)C(=O)CNC(=O)c2cccs2)cc1	-5.2%	0.6%	-9.5%	-6.8	13.9
COc1ccc(C(CNc2ccc(S(C)(=O)=O)cc2[N+](=O)[O-])N(C)C)cc1OC (stereo not given)	-10.1%	-1.2%	-15.3%	-1.5	-6.4
SMILES	Pf growth 96h	LmPK inh	Pf growth 48h	Shiga inhibitor	CHX counter
Clc1ccccc1-c1nnc(-c2cccnc2)o1	60.7%	-1.5%	57.8%	58.1	25.5*
Cc1nn(C)c(C)c1NC(=O)Nc1cccc(C(F)(F)F)c1	?	1.9%	?	-8.1	-2.4
CC(/C=C1\SC(=S)N(c2ccc(C(=O)O)cc2)C1=O)=C\c1ccccc1	?	0.6%	4.65µM*	15.4	-2.0
CCN(Cc1ccccc1)S(=O)(=O)c1ccc(S(=O)(=O)N(Cc2cccc(OC)c2)CC2CCCO2)cc1 (stereo not given)	5.22µM*	4.9%	nt	-5.9	14.0
O=C(c1cccc(F)c1)N(Cc1nc2ccccc2c(=O)[nH]1)C1CCCC1	?	0.0%	6.57µM*	-4.5	9.4
O=C(Cn1cc(Cl)c([N+](=O)[O-])n1)NCCC1=CCCCC1	?	-8.4%	9.4%	17.1	15.5*
O=C(Nc1nc(-c2ccc3c(c2)OCO3)cs1)C1CC1	93.9%	-3.1%	64.9%	65.6*	44.0*
CCOC(=O)CNC(=S)N(CCCN1CCN(C)CC1)Cc1cccs1	28.1%	-0.3%	5.0%	32.8	3.0
COc1ccc(-c2cc(C(F)(F)F)nc(S(=O)(=O)CCCC(=O)Nc3cc(C)on3)n2)cc1OC	?	-9.9%	?	-1.3	24.7*
Cc1ccc(C(C(=O)NCC2CCCO2)N(C(=O)c2snc(C(N)=O)c2N)c2ccc(C)c(C)c2)o1 (stereo not given)	?	-3.1%	?	28.8	0.8
CCOc1nc(-c2ccc(OC)cc2)ccc1-c1noc(-c2ccncc2)n1	?	6.6%	?	-2.3	-3.2
CC(C)NC(=O)CN1CCN(Cc2nc(C(c3ccccc3)c3ccccc3)no2)CC1	-25.6%	-1.2%	9.28µM*	7.5	6.2
CN(Cc1ccccc1)C(=O)c1ccc([N+](=O)[O-])o1	26.1%	3.0%	9.28µM*	42.4*	19.2*
Cc1ccc(N(C)S(=O)(=O)c2cccc(C(=O)NCC(c3cccs3)N3CCOCC3)c2)cc1 (stereo not given)	?	nt	11.7µM*	nt	nt
Cc1cc(C)cc(NC(=O)Cn2ncn3c(cc4ccccc43)c2=O)c1	-4.5%	5.9%	nt	-13.6	-3.2
Cc1ccc(SCCOCCN2CCOCC2)cc1	?	-8.4%	-6.7%	11.4	0.4
Cc1ccc(NS(=O)(=O)c2cc(NC(=O)c3cc(=O)[nH]c(=O)[nH]3)ccc2Cl)c(C)c1	?	-0.8%	?	9.9	-1.0
O=C(CSc1nnc(NC(=O)c2ccco2)s1)Nc1ccccc1Br	9.2%	2.9%	2.7%	-16.7	-7.1
O=C(CSc1ncn(-c2ccccc2)n1)Nc1ccc2c(c1)OCO2	?	-1.6%	9.8%	21.5	-1.5
COc1ccc(OC)c(CNC(=O)C2CCN(S(=O)(=O)N3CCCCC3)CC2)c1	-10.4%	-1.1%	16.6%	-2.9	1.8
CCOC(=O)c1cnc2c(C)c(-c3ccccc3)[nH]n2c1=O	17.3%	-4.8%	11.3%	-12.7	-2.6
CNC(=O)NC(=O)CSc1nnc(-c2ccco2)n1Cc1ccccc1	-0.6%	1.7%	13.0%	-14.7	-5.2
CCOC(=O)C(CC(=O)O)=C(c1ccccc1)c1ccccc1	61.8%	0.3%	27.5%	1.3	-1.5
CCCOc1ccc(Oc2nc(-c3ccncc3)nc3ccccc23)cc1	1.04µM*	4.3%	1.31µM*	-3.6	0.5
Cc1ccc(S(=O)(=O)N(C)CC(=O)O/N=C(\N)c2cccc(Br)c2)cc1	-1.5%	-15.8%	12.2%	-29.1	-1.7
O=C(c1ccc(Oc2cc(Cl)cc(Cl)c2)o1)N1CCCCC1	25.5%	1.6%	18.4%	3.2	17.0
C#CCN(C)CC/C=C1\c2ccccc2CSc2ccccc21	?	-1.0%	13.1µM*	12.8	1.2
O=C(c1ccc(NC2=NC3CS(=O)(=O)CC3S2)cc1)N(CCO)Cc1ccccc1 (stereo not given)	31.8%	-4.9%	14.1%	20.3	-0.1
